HIF-2a inh = HIF-2a inhibition | inhibition, % at 18.8 µM | AID 624352 | 786-0 RCC cells HIF-2a reporter, luciferase luminescence, overnight | hit rate 0.72% among 360,000;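 active means inhibition of the luminescence signal of 40% or more relative to plate controls, in a single-dose primary screen at 18.75 µM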
CF NFkB block = inhibitors of cystic fibrosis induced NF-kB. KKLEB NF-kB-GFP reporter, PAF-induced, GFP fluorescence overnight. inhibition, % at 5 µM. hit rate 0.86% among 360,000;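 active means at least 50% inhibition at 5 µM, scaled per plate between neutral and stimulator controls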;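 further: PAF is a Pseudomonas aeruginosa culture filtrate used as stimulus; plate controls were PAF-stimulated DMSO wells for no effect and unstimulated DMSO wells for full effect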
MITF TRPM1 inh = inhibitors of MITF-driven TRPM1 promoter in melanoma cells; inhibition, % at 12.5 µM; AID 488899; SK-MEL-5 TRPM1 promoter luciferase, 24 h; hit rate 0.83% among 330,000;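 active means mean inhibition across replicates of 60% or more, whatever share of single replicates reaches that level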
KKLEB cytotox = counter-screen for CF NF-kB inhibitors: cytotoxicity; KKLEB CF airway cells viability, ATPlite luminescence, overnight; active compounds read low; cells stimulated with P. aeruginosa culture filtrate; activity change (cytotoxicity), % at 5 µM; hit rate 0.36% among 360,000;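 active means corrected activity change at or below -50% at 5 µM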
Shn3 3UTR inh = reduces Shn3 3'UTR luciferase signal in osteoblasts | Clone20 osteoblast Shn3 3'UTR firefly luciferase, 24 h | inhibition, % at 12.5 µM | hit rate 0.52% among 360,000;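 active means mean inhibition of at least 75% with every replicate also reaching 75%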;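 further: 0% = median of neutral control wells and 100% = pilot-screen positive control compound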
Peg3 prom inh-1 = reduces Peg3 promoter-driven luciferase expression in HeLa; inhibition, % at 20 µM; hit rate 1.7% among 360,000; HeLa PEG-Prom luciferase reporter, luminescence, overnight;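 active means inhibition of at least 50% at 20 µM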
Peg3 prom inh-2 = Peg3 promoter inhibition confirmation; shares compounds with Peg3 prom inh-1; HeLa PEG-Prom luciferase reporter, luminescence, overnight; inhibition, % at 20 µM; hit rate 84% among 1,300; AID 602417;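 active means at 20 µM dose, 40% or more inhibition averaged across four replicates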
Numbers without * were called inactive; ? = inconclusive; / = no result given. The list is not random: actives were taken first. Their share in the collection is about 2.8%.

SMILES | HIF-2a inh | CF NFkB block | MITF TRPM1 inh | KKLEB cytotox | Shn3 3UTR inh | Peg3 prom inh-1 | Peg3 prom inh-2
FC(F)(F)c1cccc(Cn2c3[n+](c4ccc(C(F)(F)F)cc42)CCCCC3)c1 | 14 | -10 | -1 | 5 | 8 | -6 | /
CCOc1ccc(NC(=O)CCCc2cc(-c3ccc(OCC)cc3)on2)cc1 | 4 | -11 | 22 | -15 | 12 | -11 | /
CCOc1ccc(C(=O)NCC(=O)OCC(=O)Nc2ccc(C)c(S(=O)(=O)N(C)C)c2)cc1 | 7 | -4 | -5 | 6 | 11 | -26 | /
CC(C)c1ccc(NC(=O)Nc2nc(C(C)N)cs2)cc1 (stereo not drawn) | 4 | 0 | / | 0 | -12 | 86* | 90*
CN(C)CCNc1ccc2ncn3c4ccc(O)cc4c(=O)c1c23 | 49* | 19 | 83* | -14 | -29 | 101* | 71*
Cc1ccc(F)cc1-c1cc2nc(NCCCN(C)C)n(C)c(=O)c2s1 | -6 | 3 | / | 17 | -23 | 70* | 48*
Cc1cc(C=C2C(=O)c3ccccc3C2=O)c(C)n1-c1ccccc1 | 56* | -24 | 72* | -10 | 21 | 69* | 65*
COC(=O)c1cc2cc(Cl)ccc2nc1SC | -3 | 10 | -4 | -8 | 0 | -11 | /
CN(C)CCNC(=O)/C(=C/c1ccc(-c2ccc(Cl)cc2)o1)NC(=O)c1ccccc1 | 8 | 30 | 66* | -18 | -1 | 100* | 97*
CCOC(=O)C1CCCN(C(=O)c2ccc3c(c2)C(C)(C)CCC3(C)C)CC1 (stereo not drawn) | 26 | 4 | / | -6 | 45 | 36 | /
Cc1cccc(NC(=O)CSc2nc3ccccc3c3nc(CCc4c(C)n[nH]c4C)nn23)c1 | -7 | 31 | -4 | -42 | 75 | 57* | 58*
Cc1ccccc1NC(=O)Nc1nc(C(N)C2CCCCC2)cs1 (stereo not drawn) | 2 | 18 | / | -14 | 12 | 86* | 81*
CCS(=O)(=O)c1nnnn1-c1ccccc1S(C)(=O)=O | 21 | 29 | 48 | 1 | -36 | 58* | 38
COP(=O)(OC)c1ccc(NCc2cc(O)ccc2O)cc1 | -18 | 23 | -11 | -4 | -6 | -2 | /
O=Nc1c2cc(-c3ccccc3)[nH]nc-2c2ccccc12 | -50 | -77 | 27 | -11 | 6 | 10 | /
O=C(NCCc1ccccc1)C(=O)NCC1CCCN1S(=O)(=O)c1ccccc1 (stereo not drawn) | 3 | 25 | 27 | -18 | 10 | 40 | /
CCCCCCOc1ccc(/C(C)=N/NC2=NCCN2)cc1 | -2 | 18 | -4 | -19 | 9 | 108* | 98*
CCc1nc2ccc(C(=O)Nc3cccc(OCC(=O)N(C)C)c3)cn2c1N(C)C(=O)c1ccncc1 | -2 | 3 | / | -2 | 0 | -8 | /
CN(C)CC1CCC/C(=C\c2ccc(OC(=O)/C=C/c3ccccc3)cc2)C1=O (stereo not drawn) | -11 | -5 | 69* | -1 | 14 | 101* | 100*
COc1ccc2c(c1OC)CN(C)CCc1cc3c(cc1C(O)C2)OCO3 (stereo not drawn) | 7 | 3 | -1 | -3 | 8 | -3 | /
CCCC1=Nc2cc(C(=O)N3CCN(c4ccccn4)CC3)ccc2Sc2ccc(C)cc21 | 4 | -1 | 17 | -2 | 32 | 32 | /
Cc1ccc(F)cc1NC(=O)c1c(-c2ccccc2)noc1C | 3 | -36 | -7 | -11 | -47 | 1 | /
CC(=O)OC1CCC2C3CCC4OC(=O)CCC4C3CCC12C (stereo not drawn) | -10 | -23 | -8 | 12 | -16 | 4 | /
O=C1OC2(c3ccccc31)c1ccccc1-c1ccccc12 | 4 | 17 | 9 | -14 | 2 | 32 | /
CNC(=S)N1CCN(CCNC2=CC(=O)CC(C)(C)C2)CC1 | 18 | -3 | -4 | 18 | 6 | 1 | /
SMILES | HIF-2a inh | CF NFkB block | MITF TRPM1 inh | KKLEB cytotox | Shn3 3UTR inh | Peg3 prom inh-1 | Peg3 prom inh-2
COc1ccc(-c2cc3nc4n(c(=O)c3s2)CCC4)cc1 | 15 | -33 | 51 | 0 | 41 | 59* | 32
CC1(C)C(=O)C=CC(=O)C(C)(C)C(=O)C=CC(=O)C(C)(C)C2=CC=C(O2)C(C)(C)C(=O)C=CC1=O | 2 | 46 | 92* | -9 | 9 | 106* | 100*
Cc1ccc(/C=C2\SC(=S)N(CCCC(=O)NNC(=O)c3ccccc3O)C2=O)cc1 | 91* | 2 | / | -6 | 87* | 80* | 82*
CCCCC[n+]1cccc2c3ccccc3ccc21 | 24 | -29 | 15 | -42 | 81 | 15 | /
C#CCOc1ccccc1C(N)=O | 22 | -14 | / | -1 | 0 | 2 | /
COc1ccc(/C=C2/CCC(CN3CCOCC3)C2=O)cc1 (stereo not drawn) | 87* | 66* | 99* | -55* | ? | 101* | /
Cc1cc(C2=NNC(=NC3CC3)SC2)c(C)n1-c1ccccc1F | 89* | -16 | 99* | -58* | 98* | 104* | 98*
COc1cc2nc(SCC(=O)NCc3ccco3)n(Cc3ccc(Cl)cc3)c(=O)c2cc1OC | 20 | 42 | 62* | 5 | 36 | 51* | 12
COc1cc(C(=O)Nc2nnc(C(C)(C)C)s2)c([N+](=O)[O-])cc1OC | 10 | 2 | -3 | -5 | 1 | 62* | /
O=C(Nc1nncs1)c1cc2c(s1)CCC2 | -184 | 5 | -73 | -15 | -77 | -181 | /
Cc1ccc(-c2cc3c(N=O)c4ccccc4c-3n[nH]2)cc1 | 68* | -22 | 74* | -81* | 64 | 59* | 69*
COc1ccc(-c2ccc(CO)o2)cc1N | -88 | -4 | -11 | -17 | -17 | -58 | /
O=C(Nc1ccc(CN2CCCCC2)cc1)Nc1ccc(Br)cc1Cl | 5 | 22 | -35 | -31 | 4 | 67* | 96*
C/C(=N\N=C(N)N)c1ccc(Cl)cc1Cl | -1 | -5 | -9 | -18 | 23 | 71* | 73*
CCCCN(C)C(=O)c1ccc(Nc2nc(C(N)CCc3ccccc3)cs2)nc1 (stereo not drawn) | -14 | -12 | / | 2 | 16 | 61* | 83*
CCN(c1ccccc1C(=O)O)S(=O)(=O)c1ccc2[nH]c(=O)[nH]c2c1 | -1 | -1 | 2 | -2 | -15 | 2 | /
Nc1ncnc2c1ncn2[C@@H]1O[C@H](CO)[C@@H](O)[C@H]1O | 1 | -14 | -12 | 16 | 0 | -11 | /
